From PubChem
This is a sample that favours compounds with a hit; in the whole collection about 3.7% have one here.
TIM10 inh – inhibits growth of TIM10 yeast strain; AID 463195; 330,000 tested, 1.4% active; inhibition, % at 10 µM; S. cerevisiae TIM10 strain growth, BacTiter-Glo luminescence, 24 h;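 active = inhibition of 40% or more at the single tested concentration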;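 also: wild-type TIM10 isogenic control strain grown at permissive 25 °C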
NALP3 yeast inh – NALP3 inhibition in yeast; Yeast reconstituted NLRP3/ASC/caspase-1, beta-gal luminescence, 24 h; inhibition, % at 10 µM; 330,000 tested, 0.39% active;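 active = inhibition of 50% or more; inactive = inhibition below 50%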
tim10-1 inh – inhibits growth of tim10-1 mutant yeast | S. cerevisiae tim10-1 ts strain growth, BacTiter-Glo, 24 h | 330,000 tested, 2.2% active | inhibition, % at 20 µM | AID 463190;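 active = inhibition of at least 40%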;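 also: mutant grown at 25 °C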
tim23-1 inh – inhibits growth of tim23-1 mutant yeast; S. cerevisiae tim23-1 growth, BacTiter-Glo luminescence, 24 h; inhibition, % at 20 µM; 330,000 tested, 1.3% active; AID 463212;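 active = growth inhibition of the mutant yeast at or above 50%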;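 also: temperature-sensitive mutant grown at 25 °C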
PfHsp90 yeast 2 – growth inhibition of yeast expressing Plasmodium Hsp90; S. cerevisiae expressing PfHsp90, BacTiter-Glo ATP, 48 h; yeast lacking PDR1 and PDR3 efflux regulators; inhibition, % at 9.4 µM; 310,000 tested, 0.32% active; AID 504621;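 active = every replicate shows inhibition above about 80%, whatever the replicate mean, limit read from the data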
tim23-1 confirm – tim23-1 yeast growth inhibition, confirmed; shares compounds with tim23-1 inh; S. cerevisiae tim23-1 growth, BacTiter-Glo luminescence, 24 h; inhibition, % at 20 µM; 4,400 tested, 83% active; AID 463218;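 active = inhibition above about 39% in either of two replicate wells at 20 µM, limit read from the data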;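 also: temperature-sensitive tim23-1 mutant grown at 25 °C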
Each line names hits and unclear results; the compound was inactive in the other large screens (follow-up assays come after a bar, where shown).

CCOC(=O)CSC1=C(C#N)C(c2ccc(C)s2)CC(=O)N1 (stereo not drawn)	tim23-1 inh 58 | tim23-1 confirm 46
O=[N+]([O-])c1ccc2[nH]nc(-c3ccccc3)c2c1	tim23-1 inh 59.0 | tim23-1 confirm inactive
COc1ccccc1C(=O)NCC1CCN(c2ccc(S(=O)(=O)N3CCOCC3)cc2)CC1	none
O=C(Nc1c(Cl)cc(Cl)cc1-c1nc2ccccc2s1)c1ccc(Br)o1	none
CN(C)/C=C\C(=C/C(=O)C(F)(F)F)Nc1ccccc1Oc1ccccc1	none
COc1cc(CNc2ccc(O)cc2)cc(Br)c1OCc1ccccc1	tim23-1 inh 50 | tim23-1 confirm 55
Cc1ccc(C(=O)NCCC2=CCCCC2)cc1S(=O)(=O)N1CCOCC1	none (no result: PfHsp90 yeast 2)
CS(=O)(=O)NCCNc1ncc(C(F)(F)F)cc1Cl	none
CNC(=O)C12CCC(C)(c3nc4cc(C)c(C)cc4nc31)C2(C)C (stereo not drawn)	none
O=C(Nc1ccc(-c2nc3ccccc3[nH]2)cc1)C1CCCO1 (stereo not drawn)	tim23-1 inh 53 | tim23-1 confirm 41
Cc1ccc(C2C3CN(C(C)C)CC=C3C(C#N)=C(N)C2(C#N)C#N)cc1 (stereo not drawn)	none
O=C(N/N=C/c1ccc([N+](=O)[O-])s1)c1ccncc1	tim23-1 inh 63 | tim23-1 confirm 67
COc1cc(OC)cc(C(=O)Nc2ccc(-n3cnnn3)c(C)c2)c1	none (no result: PfHsp90 yeast 2)
Cc1ccc2nc(NC(=O)c3ccc(-c4nc5ccccc5s4)s3)sc2c1	none
CC1(C)CC(=O)C=C(c2ccc(I)cc2)C1	tim23-1 inh 51 | tim23-1 confirm 41
CC(C)c1nc2c(c(=O)c3ccccc3n2C)c(=O)n1CCc1ccccc1	tim23-1 inh 59 (no result: PfHsp90 yeast 2) | tim23-1 confirm inactive
CS(=O)(=O)c1nc(-c2ccc(F)cc2)cc(C(F)(F)F)n1	none (no result: TIM10 inh, NALP3 yeast inh, tim10-1 inh, tim23-1 inh)
O=Cc1cn[nH]c1-c1ccccc1	none
O=C(NCc1cn2ccccc2n1)c1ccc2c(c1)OCO2	none
Cc1ccc(/C=C/c2ccc3cccc(O)c3n2)s1	none
C/C(=N\NC(=O)c1ccccc1OCCOc1ccccc1)c1ccccc1F	tim23-1 inh 53 (no result: PfHsp90 yeast 2) | tim23-1 confirm inactive
C=CCCCCCCCCC(=O)NN	none
Cc1nc(SCc2nc3ccc(C(F)(F)F)cc3[nH]2)c2oc3ccccc3c2n1	tim23-1 inh 57 | tim23-1 confirm 49
O=C(Nc1ccccc1-c1ccccc1)NC1CC2CCCC(C1)N2Cc1ccc(F)cc1 (stereo not drawn)	tim23-1 inh 56 | tim23-1 confirm inactive
CCOc1ccccc1NC(=S)NC(=O)c1ccco1	tim23-1 inh 54.1 | tim23-1 confirm inactive
O=Cc1sc(Nc2ccccc2)nc1Cl	tim23-1 inh 51.1 | tim23-1 confirm 48.7
C=CCNc1nc(Nc2ccc(-c3nc4ccccc4o3)cc2)nc(N2CCOCC2)n1	none
O=C(c1ccc(-c2nc3ccccc3s2)s1)N1CCOCC1	tim23-1 inh 53 (no result: PfHsp90 yeast 2) | tim23-1 confirm 44
CCOc1cc2c(C#N)c(N3CCCC3)nc(N)c2c(N)n1	none
C=CCNC1=C(Cl)C(=O)N(c2ccccc2Cl)C1=O	none
O=C(COc1ccccc1-c1ccccc1)N/N=C/c1ccncc1	tim23-1 inh 53 | tim23-1 confirm 44
CCN(Cc1ccccc1)C(=O)CSc1ncn[nH]1	none
COc1ccc(N2CCN(c3cc(C)c4ccc(C)cc4n3)CC2)cc1	none
Cc1ccc(NC(=S)NCc2ccccc2)c(C)c1	none
CCC(C)C(=O)Nc1nc2ccc(OC)cc2s1 (stereo not drawn)	tim23-1 inh 52 | tim23-1 confirm 51
CC1(C)CC(=O)C=C(c2ccc3[nH]ccc3c2)C1	tim23-1 inh 54 | tim23-1 confirm inactive
CCc1nnc(NC(=O)Cn2nnc(-c3ccccc3F)n2)s1	none
CN(C)S(=O)(=O)c1ccc(N2CCCC2)c(C(=O)Nc2ccccc2Br)c1	none (no result: PfHsp90 yeast 2)
O=C(CN1CCCCC1)Nc1ccc(NC(=O)c2ccccc2Cl)cc1Cl	none
CCc1ccc(C2NC(=O)c3ccccc3O2)cc1 (stereo not drawn)	tim23-1 inh 52 | tim23-1 confirm inactive
O=[N+]([O-])c1ccc(/C=N/Nc2nc(-c3ccccc3)c3cc(Br)ccc3n2)o1	none
CC1(C)c2cc(Cl)ccc2-n2c1cc(O)c(-c1ccccc1)c2=O	tim23-1 inh 62 | tim23-1 confirm 58
O=C(CSc1cccs1)Nc1ccc2ccccc2c1	tim23-1 inh 55 | tim23-1 confirm 57
O=C(Nc1cccc(F)c1)c1cccnc1NCCc1ccccc1	tim23-1 inh 54 | tim23-1 confirm 54
CC1=NN(c2ccc(Cl)cc2)C(=O)C1C(c1ccccc1O)c1c(C)[nH]n(-c2ccc(Cl)cc2)c1=O (stereo not drawn)	tim23-1 inh 57.1 | tim23-1 confirm 49.3
CCc1ccccc1NC(=O)CSc1ccsc1[N+](=O)[O-]	none
COc1ccc(NC(=O)c2cc(-c3ccco3)nc3ccccc23)cc1	none
CC(=O)Nc1ccc(C2=CC(=O)C[C@H](c3ccc(Cl)cc3)C2)cc1	tim23-1 inh 51 | tim23-1 confirm 42
CC(C)(C)c1csc(NC(=O)c2ccc(Br)o2)n1	tim23-1 inh 53.2 | tim23-1 confirm 48.2
O=C(Nc1ccccn1)c1cc(-c2cccc(Cl)c2)nc2ccccc12	none
CCCc1cc(=O)[nH]c(SCC(=O)N2CCC(C)CC2)n1	none
Cc1cccc(N2C(=O)c3ccc(Br)cc3C2=O)n1	tim23-1 inh 56 | tim23-1 confirm 45
Cn1cncc1C#Cc1c(C=O)n(C)c2ccccc12	tim23-1 inh 67 | tim23-1 confirm 62
CCn1c(N2CCN(S(=O)(=O)c3ccc(Cl)cc3)CC2)nc2ccccc21	tim23-1 inh 63 | tim23-1 confirm 43
CC(C)OC(=O)c1cccnc1SCc1cc(=O)n2ccccc2n1	tim23-1 inh 65 | tim23-1 confirm 44
O=C(N/N=C/CCc1ccccc1)c1ccccc1	tim23-1 inh 55 | tim23-1 confirm inactive
COc1cccc(OCc2cc(C(=O)N(C)Cc3nccn3C)no2)c1	none
COc1ccc([C@H]2CC(=O)C=C(c3cccc(Cl)c3)C2)cc1	tim23-1 inh 51 | tim23-1 confirm 46
COc1ccc(CN(CC(O)COCc2ccccc2)S(=O)(=O)c2ccccc2Br)cc1OC (stereo not drawn)	tim23-1 inh 50.0 (no result: NALP3 yeast inh) | tim23-1 confirm 36.0
S=C(NCc1cccs1)Nc1ccccc1Cl	none
COc1ccc(C=C2c3ccccc3C(=O)c3ccccc32)c(OC)c1	none
O=C(O)c1ccc(N=Cc2c(O)ccc3ccccc23)cc1	tim23-1 inh 58 | tim23-1 confirm 56
CCc1cc2cccc(C)c2nc1SCC(=O)N1CCN(C(=O)c2ccco2)CC1	tim23-1 inh 57 | tim23-1 confirm 38
Cc1ccc(S(=O)(=O)CNC(=S)c2cccc(C)c2)cc1	none
